Screening results as filed in PubChem.
aSyn UTR act – Activators working through SNCA 5'UTR binding (MLPCN). activity score, % (tested at 7.5 µM), hits read low. actives 7.1% (n = 300,000). alpha-synuclein 5'UTR reporter, activators screen. AID 1814; in the data active = activity score below about -60%
Numbers stand for hits; 0 = inactive. The list is a sample of the results.

SMILES	aSyn UTR act
CC(/C=N/NC(=O)c1cccnc1)=C\c1ccccc1	-124
CCc1cccc(NC(=O)Nc2cccs2)c1	-243.5
O=C(Nc1ncc(Cc2ccccc2)s1)C1COc2ccccc2O1 (centres undefined)	-189.9
CCN(CC)c1ccc(/C=N/NC(=O)Nc2ccccc2)cc1	-150
O=Cc1ccc(OCc2ccc3c(c2)OCO3)cc1	-76.5
O=C(N/N=C/C=C/c1ccco1)c1ccccc1Cl	-107
Cc1ccc(C(=O)N2CCN3C(=O)c4ccccc4C23c2ccc(Cl)cc2)cc1 (centres undefined)	-69
COc1ccc(C(=O)NCCn2ccc3ccccc32)c(OC)c1	-90
COc1cccc2cc(CC(=O)c3cc(C)ccc3C)c(=O)oc12	-116
CCN(CC)S(=O)(=O)c1ccc2c(c1)C(=NO)c1cc(S(=O)(=O)N(CC)CC)ccc1-2	0
CCc1nnc(NC(=O)C2Cc3ccccc3CN2S(=O)(=O)c2c(C)c(C)cc(C)c2C)s1 (centres undefined)	-104.3
Clc1ccc(/C=N/Nc2ncnc3ccccc23)cc1Cl	-317.7
Cc1ccc(C(=O)COC(=O)c2cccc(NC(=O)c3ccc([N+](=O)[O-])cc3[N+](=O)[O-])c2)cc1	-162
COc1cccc(CNC(=O)CCC2CCCN(C(=O)c3cc4ccccc4o3)C2)c1 (centres undefined)	-78
NNc1nc2c(F)cc(F)cc2s1	-164.5
C=CCOC(=O)/C(=C/c1cccc2ccccc12)NC(=O)c1ccccc1	-258.1
CCOC(=O)N1CCN(C(=O)c2ccc3oc(CCCc4ccccc4)nc3c2)CC1	-150
Cc1ccc(-c2nc(-c3nccc4ccccc34)oc2-c2ccccc2)cc1	-136.8
O=C(Nc1ccc(S(=O)(=O)NC2=NCCCCC2)cc1)c1ccc([N+](=O)[O-])s1	-65.5
Clc1ccc2oc(-c3ccccn3)nc2c1	-147
O=C(NCc1ccccc1F)c1ccc2c(c1)OCCO2	-79.9
O=C(NCCc1c[nH]c2ccccc12)c1ccc2c(c1)OCO2	-142
Cc1ccc(/C=N/N2CCN(c3ccccn3)CC2)o1	-80
COc1ccc(NC(=O)c2ccc([N+](=O)[O-])s2)c([N+](=O)[O-])c1	-92
O=C(Nc1cccc(O)c1)c1ccc(NC(=O)C2CCCO2)cc1 (centres undefined)	-98
SMILES	aSyn UTR act
COc1ccc(COc2cccc(C=O)c2)cc1	-69
C/C(=C\c1ccccc1)C(=O)Nc1cc(C)on1	-161.0
CCN(Cc1ccccc1)c1ccc(/C=N/N=C(N)N)cc1	0
Cc1nc2ccc(NC(=O)CCC3CCCC3)cc2s1	-143.5
CCOc1ccc(-n2nc3ccc(NC(=O)c4ccc5c(c4)OCCO5)cc3n2)cc1	0
Oc1c(Cl)cc(Cl)cc1C=Nc1ccc2c(c1)OCCO2	-63
COCCOCCn1c(/C=C/c2ccccc2)nc2ccccc21	-96.6
Cc1ccc(F)cc1NC(=O)c1sc2ncn(CC(=O)N3CCN(c4ccccn4)CC3)c(=O)c2c1C	-88.7
O=C(c1ccco1)N1CCN(Cc2ccccc2Br)CC1	-78
Cn1c(CN2CCCC2)nc2cc(NC(=O)c3cccs3)ccc21	-76.4
CCC(=NCCc1c(C)[nH]c2ccc(OC(F)(F)F)cc12)C1=C(O)CC(c2ccccc2)CC1=O (centres undefined)	0
O=C(/C=C/c1ccco1)NC(=S)Nc1ccccc1O	-121
Cc1cc(C)[n+]2n1C(=O)C(c1ccccc1)=C2[O-]	-93
O=C(Nc1ccc(Cl)cc1)Nc1ccccc1Sc1ncc([N+](=O)[O-])s1	-90
CCOCCCNC(=O)c1cc2c(-c3ccc(Cl)cc3)nn(C)c2s1	-62
COc1ccc(S(=O)(=O)N2CCOCC2)cc1NC(=O)CCNC(=O)c1ccc(Br)cc1	0
Cc1cc2nc(-c3cccnc3SCC(=O)NC(C)C)[nH]c2cc1C	-122
CCCCCn1cnc2c(sc3nc4c(cc32)CSC(C)(C)C4)c1=O	-130
COc1cc2cc(C#N)c(SCC(=O)N3CCOCC3)nc2cc1OC	-74
O=C1c2ccccc2C(=O)N1CCc1ccccc1	-70.5
CCOC(=O)c1sc(NC(=O)CCc2ccccc2)nc1C	-146
O=C(NCCCC1CCCC1)C1CCC(=O)N(Cc2cccc(F)c2)C1 (centres undefined)	-161
OCCN=c1cc(-c2ccccc2)oc2ccc(Cl)cc12	-199
Cc1c(C(=O)Nc2nc3ccccc3[nH]2)oc2c(Cl)cccc12	-136
CCOc1ccccc1-c1nn2c(Cc3ccccc3)nnc2s1	-65.8
SMILES	aSyn UTR act
C/C(=N/NC(=O)c1cc2ccccc2cc1O)C1C(=O)c2ccccc2C1=O	-94
O=C(c1ccc2c3n(nc2c1)-c1ccccc1CO3)N1CCOCC1	-114
COc1ccc(N2C(=O)c3ccccc3NC2c2ccc(OC)c(CSc3ccccn3)c2)cc1 (centres undefined)	-89
Cc1ccc(N=C2c3ccccc3C(=O)C2[N+](=O)[O-])cc1C (centres undefined)	-110
Cc1ccc(NC(=O)Nc2nnc(-c3ccccc3F)s2)cc1	-85
CN(Cc1cccs1)C(=O)CCCc1c[nH]c2ccccc12	-133
CC(C)(C)C1CCC(C(=O)Nc2nccs2)CC1 (centres undefined)	-102
O=C(/C=C/c1ccc(N2CCCCC2)c([N+](=O)[O-])c1)c1ccc(O)cc1	-464
Cc1cccc(/C=N/NC(=O)Cc2cccs2)c1	-73.8
CCOC(=O)c1c(Cc2ccccc2)c[nH]c1C	-75
CCOc1ccc2nc(N3CCCC(C(=O)NCC4CCCO4)C3)sc2c1 (centres undefined)	-144.8
CCOC(=O)c1ccc(N/C=C2/CCCC(C)C2=O)cc1 (centres undefined)	-153
Clc1ccc(-c2csc(-c3cccnc3)n2)s1	-70
COc1ccc(/C=C2\SC(N3CCCCC3)=NC2=O)cc1	-92
Cc1cccc(NCc2ccc(Br)cc2)n1	-66
c1ccc2[nH]c(SCc3cn4ccccc4n3)nc2c1	-62
COc1ccccc1-c1c(C(F)(F)F)oc2cc(OS(C)(=O)=O)ccc2c1=O	-101
c1ccc(Cn2c(-c3ccco3)nc3nc4ccccc4nc32)cc1	-215.4
O=C(c1ccccc1)c1ccc2cc(O)ccc2c1	-231.0
COc1ccc(CSc2nnc(-c3ccncc3)n2C)cc1F	-93.9
Cc1ccc(C(=O)Nc2cnc3ccccc3c2)cc1	0
N=c1n(Cc2ccccc2)c2ccccc2n1CC(O)COc1ccc(Cl)cc1Cl (centres undefined)	0
CCOC(=O)N1CCN(S(=O)(=O)c2ccc(C(=O)NNc3nc4c(C)cc(C)cc4s3)cc2)CC1	0
COCc1cc(C)nc(Nc2ccc(C)c(C)c2)c1C#N	-70.6
CCCc1nc2oc3ccccc3c(=O)c2c(=O)n1-c1ccc(C)cc1	-83.9
SMILES	aSyn UTR act
Cc1c(-c2ccc(Br)cc2)nc2ccccn12	-180.6
COC(=O)Nc1nnc(-c2ccccc2Cl)s1	-94.2
O=C(Nc1ccc2c(c1)OCO2)c1cnc2n(c1=O)CCS2	-125
COc1ccc(CNC(=O)c2ccc(C(C)C)cc2)cc1	-181
CCNc1ccccc(-c2ccc3ccccc3n2)c1=O	-186
O=C(OCc1ccccc1F)c1ccc2c(c1)-c1ccccc1C2=O	-121
Cc1cc(OCc2cc(C(=O)N(C)CCc3cnn(C)c3)no2)cc(C)c1Cl	-145
O=C(NCc1ccccc1)c1cc(-c2cccc(O)c2)on1	-66
Cc1ccnc(NC(=S)NC(=O)/C=C/c2ccccc2)c1	-68
Cc1cccc(-n2ncc3c(NCc4ccco4)ncnc32)c1	-548.7
CS(=O)(=O)N1N=C(c2ccccc2)CC1c1ccc2c(c1)OCO2 (centres undefined)	-275
Cc1cc(NC(=O)c2ccc3c(c2)OCCO3)ccc1NC(=O)c1ccco1	-66
Cc1nn(-c2ccccc2)c2c1C(O)n1c(nc3ccccc31)S2 (centres undefined)	-67
